Some test systems named below: HCT-15 colon; HT29 colon; SNB-75 CNS; SNB-19 CNS; U251 CNS; PC-3 prostate; SK-MEL-5 melanoma; UACC-62 melanoma; SK-MEL-2 melanoma; EKVX NSCLC; SN12C renal; UO-31 renal; TK-10 renal; ACHN renal; CAKI-1 renal; A498 renal; MOLT-4 leukemia; SK-MEL-28 melanoma; CCRF-CEM leukemia; LOX IMVI melanoma.
What all share (assay): NCI-60 one-dose screen, 48 h (100 = growth as untreated, 0 = no growth, -100 = all killed)
Common to all, as to settings: 10 µM unless noted

The structures appear in SMILES notation. About 83,000 compounds went through this panel and 20% of them were active in at least one assay; those are over-represented in the sample as a whole.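 Values shown are percent growth following 48 h exposure of cells in 96-well plates to a single concentration of compound; below 10 was considered active.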 Values without a mark were called inactive. Active and inactive are the calls of the source.

`COc1ccc(Oc2ccc(/C=C/C(=O)c3ccc(OC)c(OC)c3)cc2)cc1`: the growth was 61.5% in the assay on HCT-15 colon; 86% with HT29 colon; 72.5% in the assay on SNB-75 CNS; 85.8% in the assay with SNB-19 CNS; 68.9% with U251 CNS; 81.6% in the assay with PC-3 prostate. The growth in the assay with SK-MEL-5 melanoma is 75.3%; with UACC-62 melanoma it was 67.5%; with SK-MEL-2 melanoma it was 89%; in the assay on EKVX NSCLC, 79.4%; with SN12C renal, 86.7%; with UO-31 renal, 70.9%. Besides, the growth is 105% with TK-10 renal; 92.5% in the assay with ACHN renal; 85.5% in the assay on CAKI-1 renal; 90.3% in the assay with A498 renal; -9.69% (active) in the assay with MOLT-4 leukemia.
As for `Nc1c(C(=O)Nc2cccc3ncccc23)sc2nc3c(cc12)CN(Cc1ccccc1)CC3`, the growth with HCT-15 colon was 74.2%; with HT29 colon, 81.7%; in the assay with SNB-75 CNS, 84.2%; in the assay with SNB-19 CNS, 82.3%; in the assay on U251 CNS, 88%; in the assay on PC-3 prostate, 77%. The growth in the assay on SK-MEL-5 melanoma was 19.2%; in the assay with UACC-62 melanoma, 53.5%; in the assay with SK-MEL-28 melanoma, 81.7%; in the assay with SK-MEL-2 melanoma, 57.3%; in the assay with EKVX NSCLC, 76.4%; with SN12C renal, 82.1%. For the same compound, the growth was 70.2% with UO-31 renal; 89.4% with TK-10 renal; 88.6% with ACHN renal; 74.1% in the assay on CAKI-1 renal; 72.1% in the assay on A498 renal; 48.5% in the assay with MOLT-4 leukemia.
Take `COC(=O)[C@@]1(C)CC[C@]2(C)CC[C@]3(C)C4=CC=C5C(=CC(=O)C(O)=C5C)[C@]4(C)[C@@H](O)C[C@@]3(C)[C@@H]2C1`: the growth in the assay on HCT-15 colon was 1.43% (active); in the assay on HT29 colon it was 31.1%; in the assay with SNB-75 CNS, 70.5%; in the assay on SNB-19 CNS, 22.9%; with U251 CNS, -10.1% (active); in the assay on PC-3 prostate it was 29.1%. The growth in the assay with SK-MEL-5 melanoma was 60.7%; with UACC-62 melanoma, 29.6%; in the assay on SK-MEL-28 melanoma it was -17.8% (active); in the assay on SK-MEL-2 melanoma, 43.5%; in the assay on EKVX NSCLC, 51%; in the assay on SN12C renal, 9.92% (active). Moreover, the growth with UO-31 renal was -56.6% (active); in the assay with TK-10 renal, 18.4%; in the assay with ACHN renal, -49.9% (active); in the assay with CAKI-1 renal it was 9.58% (active); in the assay with A498 renal, 101%; in the assay on CCRF-CEM leukemia, -2.39% (active). Further, in the assay with MOLT-4 leukemia, the growth was -20% (active).
Turning to `CCOC(=O)c1nnn(-c2no[n+]([O-])c2-c2ccc(OC)cc2)c1COc1cccc2cccnc12`, the growth in the assay with HCT-15 colon was 22.2%; with HT29 colon, 3.79% (active); with SNB-75 CNS, 73.1%; in the assay with SNB-19 CNS, 25.2%; in the assay with U251 CNS it was 14.9%; in the assay on PC-3 prostate, 34.2%. Also, the growth was -22.4% (active) in the assay with SK-MEL-5 melanoma; 8.44% (active) in the assay with UACC-62 melanoma; 58.2% in the assay with SK-MEL-28 melanoma; 3.57% (active) with SK-MEL-2 melanoma; 44.8% in the assay on EKVX NSCLC; 3.95% (active) in the assay with SN12C renal. Further, the growth was 34.3% in the assay with UO-31 renal; 33.2% in the assay with TK-10 renal; 21.8% in the assay on ACHN renal; 24.1% in the assay on CAKI-1 renal; 103% in the assay with A498 renal; 4.84% (active) with CCRF-CEM leukemia. Moreover, the growth with MOLT-4 leukemia was 10%.
On to `COc1cc2c(c(OC)c1OC)C(=O)CC(c1cccc(C(=O)Nc3ccc(C#N)cc3)c1)O2` (stereo unspecified), for which the growth was 63% in the assay with HCT-15 colon; 86.4% in the assay on HT29 colon; 74.8% with SNB-75 CNS; 89.5% in the assay with SNB-19 CNS; 94.7% in the assay on U251 CNS; 39.2% in the assay on PC-3 prostate. Further, the growth was 37.5% with SK-MEL-5 melanoma; 34.8% with UACC-62 melanoma; 95.6% in the assay on SK-MEL-28 melanoma; 74.6% in the assay on SK-MEL-2 melanoma; 80.2% in the assay on EKVX NSCLC; 72.1% in the assay with SN12C renal. The growth was 52% in the assay on UO-31 renal; 92.3% with TK-10 renal; 79.4% in the assay on ACHN renal; 71.6% in the assay on CAKI-1 renal; 72.1% in the assay on A498 renal; 25% with CCRF-CEM leukemia. The growth in the assay with MOLT-4 leukemia is 20%.
For `Cn1c(=O)c2[nH]c(SC/C(=N/O)c3ccc(Br)cc3)nc2n(C)c1=O`, the growth was 76.4% with HCT-15 colon; 70% in the assay with HT29 colon; -27.2% (active) with SNB-75 CNS; 38.6% with SNB-19 CNS; 1.08% (active) in the assay on U251 CNS; 49.3% with PC-3 prostate. The growth in the assay with SK-MEL-5 melanoma was 33.4%; with UACC-62 melanoma, -14.2% (active); in the assay on SK-MEL-28 melanoma it was 45.6%; in the assay with SK-MEL-2 melanoma, 33.6%; in the assay with EKVX NSCLC, 43.2%; in the assay with SN12C renal, 17%. Further, the growth was 4.1% (active) in the assay on UO-31 renal; -30.6% (active) in the assay with TK-10 renal; -58.4% (active) in the assay on ACHN renal; -45.3% (active) in the assay with CAKI-1 renal; -80% (active) with A498 renal; 83.9% in the assay with CCRF-CEM leukemia. In addition, the growth with MOLT-4 leukemia was 94.7%.
With `Cc1ccc(C2CC(c3cccc(Nc4ccncc4)c3)=Nc3c(N)nc(N)nc3N2)cc1` (stereo unspecified), the growth in the assay on HCT-15 colon is 40.4%; with HT29 colon it was 21.7%; in the assay with SNB-75 CNS it was 70%; in the assay on SNB-19 CNS it was 70.5%; in the assay on U251 CNS, 42.4%; with PC-3 prostate it was 43.8%. The growth was 65.3% in the assay with SK-MEL-5 melanoma; 78.4% in the assay on UACC-62 melanoma; 25.7% in the assay with LOX IMVI melanoma; 71.1% in the assay with SK-MEL-2 melanoma; 60.2% with EKVX NSCLC; 75.3% in the assay on UO-31 renal. Moreover, the growth is 99.8% in the assay on TK-10 renal; 56.1% in the assay on ACHN renal; 72.3% with CAKI-1 renal; 86% in the assay with A498 renal; 33.4% in the assay with MOLT-4 leukemia.
In the case of `COc1ccc(N=C2NN=C(c3c[nH]c4ccccc34)CS2)cc1OC`, the growth is 43.3% with HCT-15 colon; 25.3% with HT29 colon; 42.2% with SNB-75 CNS; 51.8% in the assay with SNB-19 CNS; 44.8% in the assay with U251 CNS; -41.3% (active) in the assay on PC-3 prostate. Further, the growth with SK-MEL-5 melanoma was 51.9%; in the assay on SK-MEL-28 melanoma, 63.7%; with SK-MEL-2 melanoma, 19.1%; in the assay with EKVX NSCLC it was 63.3%; in the assay with SN12C renal, 70.7%; with UO-31 renal it was 35.9%. The growth with TK-10 renal was 96%; in the assay with ACHN renal it was 62.8%; with CAKI-1 renal, 63.8%; with A498 renal, 62.5%; in the assay on CCRF-CEM leukemia, 39.5%; with MOLT-4 leukemia it was 39.9%.
For `COc1cc(N2C(=O)[C@H](Cl)C2c2ccc(SC)cc2)cc(OC)c1OC` (stereo partly specified), the growth in the assay with HCT-15 colon is 4.62% (active); in the assay on HT29 colon it was 1.22% (active); in the assay on SNB-75 CNS it was 73.9%; in the assay with SNB-19 CNS, 30.5%; in the assay with U251 CNS, 7.72% (active); with PC-3 prostate, 22.1%. Also, the growth in the assay on SK-MEL-5 melanoma is -34.3% (active); in the assay on LOX IMVI melanoma it was 20.3%; in the assay with SK-MEL-28 melanoma it was 65.7%; in the assay with SK-MEL-2 melanoma, 44.6%; with EKVX NSCLC it was 28.6%; in the assay with SN12C renal, 31.8%. In addition, the growth is 40.6% in the assay on UO-31 renal; 30.3% in the assay on ACHN renal; 24.3% in the assay with CAKI-1 renal; -7.35% (active) in the assay with A498 renal; 7.86% (active) with MOLT-4 leukemia.
Take `O=[N+]([O-])c1c(O)c(Cl)cc(Cl)c1Cl`: the growth was 99.8% in the assay with HCT-15 colon; 101% in the assay with HT29 colon; 98.8% with SNB-75 CNS; 101% in the assay with SNB-19 CNS; 97.9% in the assay on U251 CNS; 88% in the assay with PC-3 prostate. For the same compound, the growth is 98.3% with SK-MEL-5 melanoma; 94.2% in the assay with LOX IMVI melanoma; 109% with SK-MEL-28 melanoma; 113% with SK-MEL-2 melanoma; 107% with EKVX NSCLC; 93.6% with UO-31 renal. The growth in the assay with TK-10 renal was 96.8%; in the assay with ACHN renal, 103%; with CAKI-1 renal it was 102%; in the assay with A498 renal it was 110%; in the assay on CCRF-CEM leukemia, 106%; in the assay with MOLT-4 leukemia it was 100%.

The record behind these values is PubChem BioAssay (NCI).
